Laboratory results published in PubChem BioAssay AID940 (Emory University Molecular Libraries Screening Center, 2007).
“And” between values parts separate entries of the source, which are not always exact repeats. Identical values can stand only once. Among all 260,000 compounds or so, about 2,200 (0.85%) were called active.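 How the source made its calls: active means compounds whose cAMP rise, as percent of the full-agonist control response, exceeds 60; inactive means the rest.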 Only a selection was taken, and actives are over-represented in it overall. More than one record can exist for a structure, and the calls need not agree.

Target: Prostaglandin E2 receptor EP2 subtype (Homo sapiens) (UniProt P43116)
Test: modulation of human EP2 prostaglandin signaling – cell-based, HTRF cAMP, PGE2 stimulation, primary screen (AID 940);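 further: rat C6 glioma line stably carrying human EP2 under a CMV promoter; the protocol text gives 20 µM as final concentration; 100% = response of wells given 1 µM PGE2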
Conditions: EP2-expressing cells, cAMP HTRF FRET, PGE2 co-stimulation; at 25 µM; stronger effect = higher value

Chain of Prostaglandin E2 receptor EP2 subtype (Homo sapiens) (P43116 whole entry, looked up): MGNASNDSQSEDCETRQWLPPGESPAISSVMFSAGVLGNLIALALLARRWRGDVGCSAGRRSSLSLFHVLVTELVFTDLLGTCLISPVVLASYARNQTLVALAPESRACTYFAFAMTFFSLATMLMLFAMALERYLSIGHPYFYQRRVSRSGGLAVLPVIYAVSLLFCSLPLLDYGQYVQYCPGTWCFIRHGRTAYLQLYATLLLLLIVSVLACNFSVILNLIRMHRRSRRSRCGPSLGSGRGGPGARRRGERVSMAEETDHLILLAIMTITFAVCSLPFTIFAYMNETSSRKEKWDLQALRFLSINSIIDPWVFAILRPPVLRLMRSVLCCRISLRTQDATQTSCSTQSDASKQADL

Compound | induction
COc1ccccc1/C=C/CN1C2CCC1CC(O)(c1ccccc1F)C2 (stereo not given) | -60.2% (inactive)
OC12CCCCC1CN(Cc1ccnc3ccccc13)CC2 (stereo not given) | -29.6% (inactive)
O=C1CCCN1C(=O)c1cc(Cl)cc(Cl)c1 | -0.43% (inactive)
C[N+]1(C)CCOC(O)(c2ccc(-c3ccc(C4(O)C[N+](C)(C)CCO4)cc3)cc2)C1 (stereo not given) | 27.6% (inactive) and 76.2% (active)
Cc1cccc2cc(CN(Cc3ccco3)C3(c4nnnn4C4CCCC4)CCCCC3)c(=O)[nH]c12 | 24.8% (inactive)
C=CCc1cc(CN2C3CCC2CC(O)(c2nccn2C)C3)cc(OCC)c1O (stereo not given) | -31.8% (inactive)
N#CC1=C(N)Oc2c(c(=O)oc3ccccc23)C1c1cc2c(cc1Cl)OCO2 (stereo not given) | 0.48% (inactive)
O=C(CN1C2CCC1CC(O)(c1ccccn1)C2)N1c2ccccc2Sc2ccccc21 (stereo not given) | 8.29% (inactive)
O=C(CN1C2CCC1CC(O)(c1ccco1)C2)NCc1ccccc1 (stereo not given) | -18.4% (inactive)
CC(c1ccccc1)(c1ccccc1)c1ccncc1 | 61.2% (active)
